From PubChem BioAssay AID1159580 (chemical genetic matrix, 2015)
The whole screen tested about 5,500 compounds, of which about 2,000 (36%) were called active. Another 18% or so got no clear call; they are omitted. No stated cut-off is given here; in the data, active means normalized growth mostly below about 0.91 (no sharp cut-off); inconclusive means no clear call, values can overlap the other calls; inactive means mostly above about 0.92. The list shows a part of the results.

Experiment: chemical genetic growth profiling, strain panel (AID 1159580);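 further: tested at 20 µM; growth read once vehicle control cultures reached saturation at 30 °C; 1 = growth at the plate median or of vehicle wells; lower values mean less growth of the strain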
Conditions: growth OD

Measured: normalized growth

O=C(O)c1ccccc1-c1c2cc(Br)c(=O)cc-2oc2[c]([Hg])c(O)c(Br)cc12
active: S. cerevisiae deletion strains, locus YKL068W, hits give low values 0.565 | S. cerevisiae deletion strains, locus YKL085W, strain MDH1 (second series), hits give low values 0.0686 | S. cerevisiae deletion strains, locus YKL085W, strain MDH1, hits give low values 0.0686 | S. cerevisiae deletion strains, locus YKL160W, strain elf1, hits give low values 0.0872 | S. cerevisiae deletion strains, locus YKL190W, strain CNB1, hits give low values 0.575 | S. cerevisiae deletion strains, locus YKR001C, strain vps1, hits give low values 0.101 | S. cerevisiae deletion strains, locus YLR102C, strain apc9, hits give low values 0.081 | S. cerevisiae deletion strains, locus YLR113W, strain HOG1, hits give low values 0.485 | S. cerevisiae deletion strains, locus YLR268W, strain sec22, hits give low values 0.106 | S. cerevisiae deletion strains, locus YLR330W, strain CHS5, hits give low values 0.0829 | S. cerevisiae deletion strains, locus YLR342W, strain FKS1 (second series), hits give low values 0.132 | S. cerevisiae deletion strains, locus YLR371W, strain rom2, hits give low values 0.0749 | S. cerevisiae deletion strains, locus YLR418C, strain cdc73, hits give low values 0.166 | S. cerevisiae deletion strains, locus YML016C, strain PPZ1, hits give low values 0.0683 | S. cerevisiae deletion strains, locus YML124C, strain tub3, hits give low values 0.779 | S. cerevisiae deletion strains, locus YMR078C, strain ctf18, hits give low values 0.484 | S. cerevisiae deletion strains, locus YMR223W, strain ubp8, hits give low values 0.0739 | S. cerevisiae deletion strains, locus YMR307W, strain GAS1, hits give low values 0.228 | S. cerevisiae deletion strains, locus YNL067W, strain RPL9B, hits give low values 0.814 | S. cerevisiae deletion strains, locus YNL128W, strain TEP1, hits give low values 0.196 | S. cerevisiae deletion strains, locus YNL183C, strain NPR1, hits give low values 0.513 | S. cerevisiae deletion strains, locus YNL233W, strain BNI4, hits give low values 0.104 | S. cerevisiae deletion strains, locus YNL250W, strain rad50, hits give low values 0.0998 | S. cerevisiae deletion strains, locus YNL271C, strain bni1, hits give low values 0.0638 | S. cerevisiae deletion strains, locus YNL298W, strain CLA4, hits give low values 0.062 | S. cerevisiae deletion strains, locus YNL307C, strain MCK1, hits give low values 0.072 | S. cerevisiae deletion strains, locus YNL322C, strain KRE1, hits give low values 0.914 | S. cerevisiae deletion strains, locus YOL006C, strain TOP1, hits give low values 0.153 | S. cerevisiae deletion strains, locus YOR061W, strain CKA2, hits give low values 0.155 | S. cerevisiae deletion strains, locus YOR069W, strain VPS5, hits give low values 0.494 | S. cerevisiae deletion strains, locus YOR136W, strain idh2, hits give low values 0.0743 | S. cerevisiae deletion strains, locus YOR184W, strain ser1, hits give low values 0.143 | S. cerevisiae deletion strains, locus YOR231W, strain MKK1, hits give low values 0.345 | S. cerevisiae deletion strains, locus YOR270C, strain vph1, hits give low values 1.31 [resistant] | S. cerevisiae deletion strains, locus YOR316C, strain cot1, hits give low values 0.0634 | S. cerevisiae deletion strains, locus YPL055C, strain LGE1, hits give low values 0.226 | S. cerevisiae deletion strains, locus YPL256C, strain CLN2, hits give low values 0.487 | S. cerevisiae deletion strains, locus YPR119W, strain clb2, hits give low values 0.0719 | S. cerevisiae deletion strains, locus YPR141C, strain kar3, hits give low values 0.254 | S. cerevisiae deletion strains, locus YPR163C, strain tif3, hits give low values 0.0765 | S. cerevisiae deletion strains, locus YPR167C, strain met16, hits give low values 0.0655 | S. cerevisiae deletion strains, strain wtn01, hits give low values 0.062 | S. cerevisiae strains, strain wild type, hits give low values 0.196
inactive: S. cerevisiae deletion strains, locus YKL009W, strain mrt4, hits give low values 0.924 | S. cerevisiae deletion strains, locus YKR026C, strain gcn3, hits give low values 1.05 | S. cerevisiae deletion strains, locus YKR091W, strain srl3, hits give low values 1.04 | S. cerevisiae deletion strains, locus YLL001W, strain dnm1, hits give low values 1.03 | S. cerevisiae deletion strains, locus YLL026W, hits give low values 1.04 | S. cerevisiae deletion strains, locus YLL041C, strain sdh2, hits give low values 1.02 | S. cerevisiae deletion strains, locus YLR027C, strain aat2, hits give low values 1.04 | S. cerevisiae deletion strains, locus YLR039C, strain RIC1, hits give low values 0.949 | S. cerevisiae deletion strains, locus YLR058C, strain SHM2, hits give low values 0.992 | S. cerevisiae deletion strains, locus YLR221C, strain rsa3, hits give low values 1 | S. cerevisiae deletion strains, locus YLR258W, strain gsy2, hits give low values 1.04 | S. cerevisiae deletion strains, locus YLR262C, strain YPT6 (second series), hits give low values 1.09 | S. cerevisiae deletion strains, locus YLR262C, strain YPT6, hits give low values 0.68 | S. cerevisiae deletion strains, locus YLR320W, strain mms22, hits give low values 1.02 | S. cerevisiae deletion strains, locus YLR342W, strain FKS1, hits give low values 1.02 | S. cerevisiae deletion strains, locus YLR357W, strain rsc2, hits give low values 1 | S. cerevisiae deletion strains, locus YLR370C, strain arc18, hits give low values 1.04 | S. cerevisiae deletion strains, locus YLR384C, strain iki3, hits give low values 1.02 | S. cerevisiae deletion strains, locus YML032C, strain rad52, hits give low values 0.99 | S. cerevisiae deletion strains, locus YML120C, strain ndi1, hits give low values 1.03 | S. cerevisiae deletion strains, locus YMR058W, strain fet3, hits give low values 1.02 | S. cerevisiae deletion strains, locus YMR125W, strain sto1, hits give low values 1.02 | S. cerevisiae deletion strains, locus YMR129W, hits give low values 1.04 | S. cerevisiae deletion strains, locus YMR205C, strain PFK2, hits give low values 1.09 | S. cerevisiae deletion strains, locus YMR231W, strain pep5, hits give low values 1.03 | S. cerevisiae deletion strains, locus YMR263W, strain SAP30, hits give low values 0.943 | S. cerevisiae deletion strains, locus YNL071W, strain lat1, hits give low values 1.01 | S. cerevisiae deletion strains, locus YNL153C, strain GIM3, hits give low values 0.89 | S. cerevisiae deletion strains, locus YNL209W, strain ssb2, hits give low values 1.03 | S. cerevisiae deletion strains, locus YNL248C, strain rpa49, hits give low values 1.02 | S. cerevisiae deletion strains, locus YNL322C, strain KRE1 (second series), hits give low values 1.05 | S. cerevisiae deletion strains, locus YNR049C, strain mso1, hits give low values 1.02 | S. cerevisiae deletion strains, locus YNR052C, strain pop2, hits give low values 0.937 | S. cerevisiae deletion strains, locus YOL012C, strain htz1 0.228 | S. cerevisiae deletion strains, locus YOL147C, strain pex11, hits give low values 0.995 | S. cerevisiae deletion strains, locus YOR001W, strain rrp6, hits give low values 1.04 | S. cerevisiae deletion strains, locus YOR070C, strain gyp1, hits give low values 1.02 | S. cerevisiae deletion strains, locus YOR080W, strain dia2, hits give low values 1.02 | S. cerevisiae deletion strains, locus YOR083W, strain WHI5, hits give low values 1.03 | S. cerevisiae deletion strains, locus YOR106W, strain vam3, hits give low values 0.952 | S. cerevisiae deletion strains, locus YOR144C, strain elg1, hits give low values 1.02 | S. cerevisiae deletion strains, locus YOR265W, strain rbl2, hits give low values 1.04 | S. cerevisiae deletion strains, locus YOR290C, strain snf2, hits give low values 1.07 | S. cerevisiae deletion strains, locus YPL051W, strain arl3, hits give low values 1 | S. cerevisiae deletion strains, locus YPL078C, strain atp4, hits give low values 1.04 | S. cerevisiae deletion strains, locus YPL106C, strain sse1, hits give low values 0.909 | S. cerevisiae deletion strains, locus YPL240C, strain hsp82, hits give low values 1.03 | S. cerevisiae deletion strains, locus YPL241C, strain CIN2, hits give low values 0.987
